Source: PubChem BioAssay (NMMLSC)
The list is not random: actives were taken first. Their share in the collection is about 0.92%.
CIT2-GFP yeast – yeast TOR pathway CIT2-GFP modulation; GFP response vs DMSO, % at 10 µM; S. cerevisiae CIT2-GFP strain, flow cytometry, 3 h; 100 means same as DMSO wells; actives 0.065% (n = 320,000); AID 2029;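 active = GFP response relative to DMSO above a set limit, near the screen mean plus 3 SD, cut at about 150% in these data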;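 also: ratio of well median GFP fluorescence to mean of DMSO wells on the plate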
MEP2 TOR yeast – alters MEP2-GFP fluorescence in TOR pathway yeast screen; S. cerevisiae MEP2-GFP strain, flow cytometry GFP, 3 h; 100% = DMSO control level; GFP response vs DMSO, % at 10 µM; actives 0.51% (n = 330,000); AID 2016;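 active = GFP response versus DMSO above a set limit, roughly screen mean plus 3 SD, cut at about 180% in these data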;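 also: median GFP fluorescence of the barcode-gated MEP2-GFP cells per well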
AGP1-GFP MLPCN – alters AGP1-GFP fluorescence in TOR pathway yeast screen. S. cerevisiae AGP1-GFP multiplex flow cytometry, 3 h; GFP as percent of DMSO wells. GFP response vs DMSO, % at 10 µM. actives 0.02% (n = 320,000). AID 2066;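 active = GFP response relative to DMSO above a set limit, near screen average plus 3 SD, cut at about 150% in these data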;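 also: median GFP channel fluorescence of the gated AGP1 strain per well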
LAP4 TOR yeast – modulators of TOR pathway LAP4-GFP in S. cerevisiae | S. cerevisiae LAP4-GFP multiplex, flow cytometry GFP, 3 h; median GFP as percent of DMSO wells | GFP response vs DMSO, % at 10 µM | actives 0.34% (n = 320,000);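 active = GFP response vs DMSO above a set limit, about the screen mean plus 3 SD, cut at about 150% in these data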
RPL19A-GFP yeast – modulators of TOR pathway RPL19A-GFP in S. cerevisiae; S. cerevisiae RPL19A-GFP strain, flow cytometry, 3 h; hits give low values; percent response vs DMSO, % at 10 µM; actives 0.3% (n = 330,000); AID 2025;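 active = percent response vs DMSO below 50%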;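 also: median channel GFP fluorescence of the barcoded RPL19A-GFP strain; ratio of sample median GFP to plate DMSO average so 100% = DMSO; lower means less RPL19A-GFP as with rapamycin TOR inhibition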
LAP4 cherry2 – second confirmation of modulators of TOR reporter LAP4-GFP in yeast | shares compounds with LAP4 TOR yeast | S. cerevisiae LAP4-GFP strain, flow cytometry GFP, 3 h | GFP response vs DMSO, % at 10 µM | actives 20% (n = 590) | AID 2621;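 active = GFP signal as percent of the solvent control above about 150%, meaning raised reporter expression, limit read from the data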;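 also: ratio of well median GFP fluorescence to plate DMSO mean so 100% = DMSO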
MEP2-GFP pick2 – second confirmation of modulators of TOR reporter MEP2-GFP in yeast; actives 10% (n = 590); S. cerevisiae MEP2-GFP strain, flow cytometry GFP, 3 h; shares compounds with LAP4 TOR yeast; GFP response vs DMSO, % at 10 µM;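 active = GFP signal above 150% of the solvent control wells, that is a rise of more than half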;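 also: median channel GFP fluorescence of all gated yeast cells per well; ratio of median GFP to plate DMSO average so 100% = DMSO level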
RPL19A-GFP pick2 – reconfirmed modulator of RPL19A-GFP TOR reporter in yeast. S. cerevisiae RPL19A-GFP strain, flow cytometry GFP, 3 h; hits give low values; 100% means same as DMSO wells. AID 2623. GFP response vs DMSO, % at 10 µM. actives 3% (n = 590). shares compounds with LAP4 TOR yeast;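 active = under 65% GFP response relative to DMSO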;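 also: median GFP channel fluorescence per well over the all cells gate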
CIT2-GFP pick2 – second confirmation of modulators of TOR reporter CIT2-GFP in yeast; shares compounds with LAP4 TOR yeast; S. cerevisiae CIT2-GFP strain, flow cytometry GFP, 3 h; DMSO control wells read 100%; GFP response vs DMSO, % at 10 µM; actives 8% (n = 590); AID 2624;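 active = GFP response vs DMSO above about 150%, limit read from the data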;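 also: median green fluorescence per well over all gated yeast cells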
AGP1 GFP CP2 – reconfirmed modulator of AGP1-GFP TOR reporter in yeast | shares compounds with LAP4 TOR yeast | S. cerevisiae AGP1-GFP strain, flow cytometry GFP, 3 h | percent response vs DMSO, % at 10 µM | 590 tested, under 10 active | AID 2643;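 active = over 150 percent of DMSO response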;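 also: median GFP channel fluorescence over all cells without mother daughter split; sample median GFP divided by mean DMSO control so 100% equals DMSO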
s288c autofluor – yeast s288c autofluorescence artifact, counter-screen; shares compounds with LAP4 TOR yeast; S. cerevisiae s288c, 520 nm autofluorescence, flow cytometry, 3 h; hits give high values; zero means same as solvent-only cells; fluorescence change (kMESF span) at 33 µM; 610 tested, under 10 active; AID 2757;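 active = fluorescence span over the dose series, or activity score, above about 33, limit read from the data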
* hit, by the source's call; [ ] = dose if it differs, or a comment.

For COc1cccc(C(=O)NCCS(=O)(=O)NCc2ccco2)c1 the results were CIT2-GFP yeast 84.4, MEP2 TOR yeast 87.5, AGP1-GFP MLPCN 102.0, LAP4 TOR yeast 150.6*, RPL19A-GFP yeast 85.4, LAP4 cherry2 101.0, MEP2-GFP pick2 104.8, RPL19A-GFP pick2 100.0, CIT2-GFP pick2 102.9 and AGP1 GFP CP2 99.6.
`CCC(C)/C(C)=N/NC(=O)c1ccc(COc2ccc(Cl)c(C)c2)cc1` (stereo unspecified) gave CIT2-GFP yeast 64.1, MEP2 TOR yeast 135.4, AGP1-GFP MLPCN 98.5, LAP4 TOR yeast 205.5*, RPL19A-GFP yeast 84.7, LAP4 cherry2 142.3, MEP2-GFP pick2 174.7*, RPL19A-GFP pick2 107.2, CIT2-GFP pick2 126.5, AGP1 GFP CP2 114.5 and s288c autofluor 1.9.
For CSc1ccc(/C=C/C(=O)c2c(O)cc(C)oc2=O)cc1 the results were CIT2-GFP yeast 99.0, MEP2 TOR yeast 102.8, AGP1-GFP MLPCN 96.9, LAP4 TOR yeast 110.2 and RPL19A-GFP yeast 102.7.
`O=C(Nc1ccc(F)c(Cl)c1)c1cncs1` gave CIT2-GFP yeast 96.5, MEP2 TOR yeast 98.4, AGP1-GFP MLPCN 93.4, LAP4 TOR yeast 95.9 and RPL19A-GFP yeast 97.8.
`COc1cc(NC(=O)c2c(OC)cccc2OC)ccc1NC(=O)c1cc2ccccc2o1` gave CIT2-GFP yeast 104.7, MEP2 TOR yeast 106.7, AGP1-GFP MLPCN 96.6, LAP4 TOR yeast 90.1 and RPL19A-GFP yeast 106.7.
Screening O=C(Nc1ccccc1Cl)C(Cl)C(=O)c1ccccc1 (stereo unspecified) returned LAP4 cherry2 110.2, MEP2-GFP pick2 97.8, RPL19A-GFP pick2 104.2, CIT2-GFP pick2 111.2 and AGP1 GFP CP2 99.1.
`CC(=O)/C=C1/C(=O)Nc2ccccc21` gave CIT2-GFP yeast 85.0, MEP2 TOR yeast 79.9, AGP1-GFP MLPCN 94.7, LAP4 TOR yeast 120.7 and RPL19A-GFP yeast 89.1.
`CCOc1cc(/C=C2\C(=O)ON=C2c2ccccc2)cc(Br)c1O` gave CIT2-GFP yeast 119.1, MEP2 TOR yeast 88.2, AGP1-GFP MLPCN 82.9, LAP4 TOR yeast 134.8 and RPL19A-GFP yeast 87.9.
Screening CCOC(=O)c1c(C)[nH]c(C)c1C(=O)COC(=O)/C=C/c1cccc(F)c1 returned CIT2-GFP yeast 231.4*, MEP2 TOR yeast 309.4*, AGP1-GFP MLPCN 121.2, LAP4 TOR yeast 245.7*, RPL19A-GFP yeast 124.0, LAP4 cherry2 104.2, MEP2-GFP pick2 115.3, RPL19A-GFP pick2 98.0, CIT2-GFP pick2 112.6 and AGP1 GFP CP2 95.5.
CCC(=O)Nc1cc(C(=O)O)ccc1S(=O)(=O)c1ccc(C)cc1 was read as CIT2-GFP yeast 89.3, MEP2 TOR yeast 98.2, AGP1-GFP MLPCN 91.3, LAP4 TOR yeast 91.0 and RPL19A-GFP yeast 99.8.
Screening CN1CCC(OC(=O)c2ccco2)CC1 returned CIT2-GFP yeast 104.2, MEP2 TOR yeast 96.6, AGP1-GFP MLPCN 104.8, LAP4 TOR yeast 104.4 and RPL19A-GFP yeast 101.8.
Screening CCOc1ccc(NC(=O)CN(C)C(=O)c2sc3ccccc3c2Cl)cc1OCC returned CIT2-GFP yeast 100.8, MEP2 TOR yeast 96.0, AGP1-GFP MLPCN 110.4, LAP4 TOR yeast 107.6 and RPL19A-GFP yeast 97.6.
Cc1cc([N+](=O)[O-])ccc1NC(=O)Nc1ccc(F)cc1F was read as CIT2-GFP yeast 70.5, MEP2 TOR yeast 109.1, AGP1-GFP MLPCN 52.0, LAP4 TOR yeast 170.6*, RPL19A-GFP yeast 59.1, LAP4 cherry2 101.0, MEP2-GFP pick2 101.5, RPL19A-GFP pick2 96.2, CIT2-GFP pick2 99.5 and AGP1 GFP CP2 96.7.
C/C(=N\NC(=S)NCc1ccccc1)c1ccc(C)o1 was read as CIT2-GFP yeast 105.2, MEP2 TOR yeast 102.4, AGP1-GFP MLPCN 104.3, LAP4 TOR yeast 108.3 and RPL19A-GFP yeast 99.6.
COc1ccc(Cc2nc3ccc(C(=O)N(C)C(C)c4ccon4)cc3o2)cc1 (stereo unspecified) was read as CIT2-GFP yeast 97.6, MEP2 TOR yeast 82.2, AGP1-GFP MLPCN 106.1, LAP4 TOR yeast 190.5*, RPL19A-GFP yeast 100.7, LAP4 cherry2 100.2, MEP2-GFP pick2 101.3, RPL19A-GFP pick2 98.5, CIT2-GFP pick2 96.0 and AGP1 GFP CP2 100.0.
`O=C1ON=C(c2ccccc2)/C1=C/c1ccc(O)cc1` gave CIT2-GFP yeast 112.9, MEP2 TOR yeast 94.7, AGP1-GFP MLPCN 89.8, LAP4 TOR yeast 115.7 and RPL19A-GFP yeast 100.2.
O=C(Nc1ccc(C(=O)N2CCCCC2)cc1)c1ccccc1Br was read as CIT2-GFP yeast 101.8, MEP2 TOR yeast 217.9*, AGP1-GFP MLPCN 102.9, LAP4 TOR yeast 151.8*, RPL19A-GFP yeast 103.4, LAP4 cherry2 105.2, MEP2-GFP pick2 115.3, RPL19A-GFP pick2 101.0, CIT2-GFP pick2 109.9 and AGP1 GFP CP2 97.8.
For CN1/C(=C\C(=O)c2ccco2)C(C)(C)c2ccccc21 the results were CIT2-GFP yeast 96.4, MEP2 TOR yeast 101.6, AGP1-GFP MLPCN 91.8, LAP4 TOR yeast 180.4*, RPL19A-GFP yeast 81.4, LAP4 cherry2 103.8, MEP2-GFP pick2 104.8, RPL19A-GFP pick2 101.9, CIT2-GFP pick2 107.4 and AGP1 GFP CP2 97.0.
For COc1ccc(N(CC(=O)NCCc2ccc(Cl)cc2)S(=O)(=O)c2c(C)[nH]c(=O)[nH]c2=O)cc1 the results were CIT2-GFP yeast 97.5, MEP2 TOR yeast 99.5, AGP1-GFP MLPCN 105.8, LAP4 TOR yeast 99.8 and RPL19A-GFP yeast 100.0.
